# TRPML1 ag: human mucolipin-1 channel agonism; actives 0.12% (n = 410,000); Q9GZU1; TRPML1-expressing cells, Ca2+ dye fluorescence, FDSS; activation, % (test concentration not listed); in the data active = activation above about 50%; inconclusive = mostly about 30% to 49%; note: 0% is about no effect
# Target sequence (Q9GZU1 whole entry, looked up): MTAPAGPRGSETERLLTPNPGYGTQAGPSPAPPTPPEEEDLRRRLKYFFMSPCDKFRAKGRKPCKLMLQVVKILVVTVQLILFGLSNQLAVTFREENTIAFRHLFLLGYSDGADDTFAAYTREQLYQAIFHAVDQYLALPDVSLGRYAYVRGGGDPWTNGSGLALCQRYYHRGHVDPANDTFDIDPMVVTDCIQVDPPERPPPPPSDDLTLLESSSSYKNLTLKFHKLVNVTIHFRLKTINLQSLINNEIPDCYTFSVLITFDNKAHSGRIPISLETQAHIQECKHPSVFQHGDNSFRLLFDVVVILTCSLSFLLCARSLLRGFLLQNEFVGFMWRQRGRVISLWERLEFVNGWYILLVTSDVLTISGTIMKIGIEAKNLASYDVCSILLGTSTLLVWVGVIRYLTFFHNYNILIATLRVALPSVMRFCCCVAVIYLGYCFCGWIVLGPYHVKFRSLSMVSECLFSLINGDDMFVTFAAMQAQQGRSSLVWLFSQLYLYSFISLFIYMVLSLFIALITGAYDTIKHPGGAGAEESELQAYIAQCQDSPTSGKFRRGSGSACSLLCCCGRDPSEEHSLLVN
#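 Kinetic FDSS Ca2+ read in Tet-induced TRPML1-DL cells (ABD Ca8 dye plus quencher, 45-90 min RT loading): baseline, then compound, then 110 s agonist window; EC80 agonist 54-4 at 4uM final added afterwards for a 110 s antagonist window.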
# DRD3 agonist: D3 dopamine receptor (human) agonism. P35462. max activation, %. D3R DiscoveRx beta-arrestin cells, luminescence, 90 min. actives 0.58% (n = 410,000); in the data active = max activation above about 30%; note: 0% is about no effect
#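 Agonist mode: compounds and dopamine controls were applied to plated cells for 90 min at 37 degrees C after an overnight attachment at 1500 cells/well. Luminescent read-out followed 30 - 60 minutes at room temperature with DiscoveRx detection reagent.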
# TRPML1 inh: inhibitors of human TRPML1 channel. Q9GZU1. TRPML1-inducible cells, Ca2+ dye fluorescence, FDSS; hits give low values; inhibition of EC80 agonist-evoked calcium signal. activity change, negative = inhibition, % (test concentration not listed). actives 0.02% (n = 390,000). AID 624415; in the data active = activity change below about -50%; inconclusive = between about -30% and that limit;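 note: stimulus is agonist 54-4 at its EC80 concentration; % is set by controls: 0 for no effect and ±100 for the full control effect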
#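 TRPML1-DL cells, Tet-induced overnight (~16 h, 37 °C) at 1,500 cells/well, were loaded with Ca8 no-wash dye plus quencher for 45-90 min at room temperature. Compounds were pinned during FDSS kinetic reading; agonist 54-4 at EC80 (4 uM final) then added.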
# D3 antag: D3 dopamine receptor (human) antagonism; P35462; D3R cells, DiscoveRx beta-arrestin luminescence, antagonist mode; hits give low values; actives 2.5% (n = 360,000); max response, negative = inhibition, %; AID 652054; in the data active = max response below about -50%; inconclusive = no clear call, values can overlap the other calls; note: % is set by controls: 0 for no effect and ±100 for the full control effect
#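 Cells plated overnight at 1500 cells/well, then exposed to library compounds with dopamine controls for 90 minutes at 37 degrees C. DiscoveRx reagent added for 30–60 minutes at room temperature; luminescence read, quantitative HTS format.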
# Starred values were filed as active, the others as inactive; ? = inconclusive; . = no result given. In the library only some 2.9% were active in any assay of this set; here they are far more common.
SMILES,TRPML1 ag,DRD3 agonist,TRPML1 inh,D3 antag
COc1ccc(CSCC(=O)N/N=C/c2ccc(OCC(=O)N3CCCCC3)cc2)cc1,2,8,23,-56*
c1ccc(CC2CNc3ccccc3CN2)cc1 (configuration not stated),0,-5,10,-52*
COc1ccc(S(N)(=O)=O)cc1C(=O)NCCCN1CCN(c2ccccc2OC)CC1,0,-5,4,-92*
OC1(c2ccc(Cl)cc2)CCN(Cc2c[nH]c3ccccc23)CC1,2,-86,-3,-101*
O=C(c1ccc(S(=O)(=O)N2CCCC2)cc1)N1CCN(Cc2ccc3c(c2)OCO3)CC1,0,-13,6,-52*
Nc1cc(OCC(F)(F)F)cc([N+](=O)[O-])c1,1,4,25,4
CCC(Cc1c(I)cc(I)c(O)c1I)C(=O)O (configuration not stated),.,6,.,.
CC1(C)N=C(N)N=C(N)N1c1ccc(Cl)cc1,.,0,.,.
CCc1ccc(-n2nnc(-c3nc(-c4ccc(C)cc4)no3)c2N)cc1,0,8,23,.
O=C(OCC(=O)N1CCCCC1)c1cc(NS(=O)(=O)c2ccc(Cl)c([N+](=O)[O-])c2)ccc1O,1,-8,12,-50*
O=C(c1ccco1)N1CCN(C(=O)c2cccs2)CC1,1,-2,8,-56*
CCC1CC=CC2C1C(=O)N(Cc1ccccc1)C2c1cc(C)ccc1F (configuration not stated),2,.,46,.
CCOC(=O)CN(C(=O)CSc1nnc(CNc2ccc(F)cc2)o1)c1ccccc1,1,-3,-6,-80*
CCOc1ccc(Nc2cc(C)nc(-n3nc(C)cc3C)n2)cc1,0,1,-2,-52*
COc1ccc(CCNC(=S)NC2CCN(Cc3ccccc3)CC2)cc1,1,-20,-7,-83*
CCOc1ccc(NC(=O)CN2C(=O)C(c3ccccc3)=NC23CCC(C)CC3)cc1 (configuration not stated),0,-9,5,.
COC(=O)c1ccccc1NC(=O)c1cnn2c1NC(=C1CC1)C=C2C(F)F,-1,.,.,.
Fc1ccc(CN2CCCCCCC2)cc1F,0,2,-13,-65*
C=CCNCCCCOc1ccccc1-c1ccccc1,0,-38,-25,-93*
COc1ccc(-c2nn(-c3ccccc3)cc2C(=O)O)cc1OC,0,6,8,5
OC(COCc1ccccc1)CN1CCc2ccccc2C1 (configuration not stated),0,-11,-11,-65*
COc1ccc(C2Nc3ccccc3C(=O)N2c2ccc(Cl)cc2)cc1COc1ccc(NC(C)=O)cc1 (configuration not stated),-1,.,.,.
O=C(CC1S/C(=N/N=C/c2ccco2)NC1=O)Nc1cccc(Cl)c1Cl (configuration not stated),0,-3,-6,-61*
CCC(Cc1ccccc1)NC(=O)Cn1ncc2c3ccccc3n(Cc3ccccc3)c2c1=O (configuration not stated),2,-8,9,.
O=C(CCN1Cc2ccccc2C1)c1ccc2c(c1)OCCO2,0,-29,1,-52*
SMILES,TRPML1 ag,DRD3 agonist,TRPML1 inh,D3 antag
O=C(C[n+]1csc2ccccc21)c1ccc(O)c(O)c1,-1,.,.,.
Cc1oc(-c2ccc(Cl)cc2)[n+]([O-])c1C,-1,-2,5,-67*
Nc1ccc(C(=O)N/N=C\c2cc(N=Nc3cccc4ccccc34)ccc2O)cc1,0,-3,2,-95*
Cc1nc2cc(-c3cccc(F)c3)nn2c(C)c1CCC(=O)Nc1ccccc1C(N)=O,0,6,-7,.
COc1cccc(C(=O)CN2C3=NCCCN3c3ccccc32)c1,1,-2,3,-62*
Cc1sc(-n2c(C)cc(/C=C3\SC(=S)NC3=O)c2C)c(C#N)c1C,-1,-21,-2,-71*
CCOc1ccccc1OCCOc1ccccc1OC(C)C,2,2,-18,8
CCC1CCC(N2CCN(c3ccc(F)cc3)CC2)CC1 (configuration not stated),0,-22,7,-25
CN(C)c1ccc(/C=C/c2nc3ccccc3s2)cc1Cl,0,.,.,.
COc1ccc2[nH]c(=O)c(CN(c3ccccc3)S(=O)(=O)c3ccccc3)cc2c1,2,33*,-9,28
O=C(CN1CCN(Cc2ccccc2)CC1)c1ccccc1,0,-11,9,9
Cc1cccc(C)c1OCCN1CCCC1,0,-10,-2,-8
CC1CCN(c2ccccc2NC(=S)NC(=O)c2cccs2)CC1,0,-6,6,-58*
CO/N=C(/C(=O)N[C@@H]1C(=O)N2C(C(=O)[O-])=C(C[n+]3ccn4ncccc43)CS[C@H]12)c1nsc(N)n1,.,-8,.,.
CC1CCN(CCc2nc3cc(NC(=O)NC4CCCCC4)ccc3n2C)CC1,0,-28,-4,-86*
O=S(=O)(Nc1nc2ccccc2[nH]1)c1ccccc1,-1,0,-3,-55*
Cc1ccccc1NC(=S)NC1CCN(Cc2ccccc2)CC1,1,-29,18,-50*
CN1C(=O)/C(=C2/C=Cc3ccccc3N2CCCS(=O)(=O)O)SC1=S,0,-25,0,-125*
CCCNC(=O)c1ccc2c(=O)c(O)c(-c3ccc(C)cc3)[nH]c2c1,3,15,3,-9
COc1cc(OC)cc(C(=O)NC2CC3CCC(C2)N3Cc2ccco2)c1 (configuration not stated),1,-10,-3,-91*
COc1cccc(NC(=O)CCc2nnc3n(CC(C)C)c(=O)c4ccccc4n23)c1,0,19,3,.
COCCCNCCCCOc1ccccc1-c1ccccc1,1,-12,-11,-78*
COc1ccc2oc(=O)cc(CN3CCN(Cc4ccccc4)CC3)c2c1,0,-45,4,-54*
Clc1ccc(C2CC(c3ccccc3)Nc3ncnn32)cc1 (configuration not stated),2,-7,18,-22
O=C(Nc1nccs1)c1cc(-c2ccccc2)nc2ccccc12,0,44*,30,16
Cc1ccc(NC(=O)c2nc(S(=O)(=O)Cc3ccccc3)ncc2Cl)cc1,1,-31,8,-86*
Clc1ccc(Nc2nc(NCc3ccco3)nc3nccnc23)cc1,0,.,.,.
CC(C)NC(=O)CCC(=O)N1Cc2ccccc2Oc2ncccc21,0,1,-7,.
Cc1cc(C)c(OCCN(C)Cc2ccccc2)c(Br)c1,0,-38,19,-56*

# Compound activity from PubChem BioAssay.
